Values joined by “and” are separate entries in the source; they are usually repeats but may differ in a detail not shown here. Identical values can stand only once. Results filed as inconclusive are left out. Active and inactive are the calls of the source. The calls were made as follows: active = hit-call score of the fitted dose curve at least 0.9, where 1 is the maximum; inconclusive = response in the unintended direction; inactive = score below 0.9.
molecular target: Cellular tumor antigen p53 (Homo sapiens) (UniProt P04637); test: TOX21_p53_BLA_p5_ratio: Tox21 HCT-116 p53 Agonism Beta-lactamase Assay, Ratio, Phase 5 (AID 2283599)
Procedure, shortened: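 HCT-116 cells carrying a p53-inducible beta-lactamase reporter were seeded at 4000 cells/well and dosed after 5 h with compound in DMSO (217-fold dilution). After 16 h at 37C, CCF4-AM substrate was added for 2 h, and the 460/530 nm emission ratio was scored as gain-of-signal versus DMSO.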

Cellular tumor antigen p53 (Homo sapiens), sequence (P04637 whole entry, looked up): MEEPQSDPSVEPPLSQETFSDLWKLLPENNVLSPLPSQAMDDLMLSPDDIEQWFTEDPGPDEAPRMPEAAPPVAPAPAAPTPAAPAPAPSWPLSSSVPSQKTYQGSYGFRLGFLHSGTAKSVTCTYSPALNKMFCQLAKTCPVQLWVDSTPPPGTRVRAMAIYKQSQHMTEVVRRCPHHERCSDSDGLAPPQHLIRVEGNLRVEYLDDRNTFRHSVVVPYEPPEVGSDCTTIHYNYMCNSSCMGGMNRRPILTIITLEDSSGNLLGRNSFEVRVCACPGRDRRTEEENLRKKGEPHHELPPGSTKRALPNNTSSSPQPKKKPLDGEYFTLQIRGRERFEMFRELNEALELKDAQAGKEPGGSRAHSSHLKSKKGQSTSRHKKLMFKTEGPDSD

Row | Structure (SMILES) | outcome | AC50
1 | O=C1c2cccc(O)c2C(=O)c2c(O)cccc21 | inactive | 
2 | CO[C@@]12[C@H](COC(N)=O)C3=C(C(=O)C(C)=C(N)C3=O)N1C[C@@H]1N[C@@H]12 |  | 6.3 µM (active)
3 | C=C(Nc1ccc(OCC)cc1)Nc1ccc(OCC)cc1 | inactive | 
4 | COc1cc2[nH]c(=O)[nH]c(=O)c2cc1OC | inactive | 
5 | C[N+]1(CC2COC(c3ccccc3)(C3CCCCC3)O2)CCCCC1 (stereo not given) | inactive | 
6 | C#C[C@]1(OC(C)=O)CC[C@H]2[C@@H]3CCC4=C/C(=N/O)CC[C@@H]4[C@H]3CC[C@@]21CC |  | 40.6 µM (active)
7 | CO[Si](CCCNc1ccccc1)(OC)OC | inactive | 
8 | COc1cc(N)c(Cl)cc1C(=O)NC1CCN(CCCOc2ccc(F)cc2)CC1OC (stereo not given) | inactive | 
9 | C(=C\c1ccccc1)/CN1CCN(C(c2ccccc2)c2ccccc2)CC1 | inactive | 
10 | CCOc1ccc2nc3cc(N)ccc3c(N)c2c1 |  | 43.5 µM (active)
11 | CCCCC(=O)OCC(=O)[C@]1(O)Cc2c(O)c3c(c(O)c2[C@@H](O[C@H]2C[C@H](NC(=O)C(F)(F)F)[C@H](O)[C@H](C)O2)C1)C(=O)c1c(OC)cccc1C3=O |  | 7.73 µM (active)
12 | C=CCNC1=C2C[C@@H](C)C[C@H](OC)[C@H](O)[C@@H](C)/C=C(\C)[C@H](OC(N)=O)[C@@H](OC)/C=C\C=C(/C)C(=O)NC(=CC1=O)C2=O |  | 0.183 µM (active)
13 | CCCC(CCC)C(=O)OC1C[C@H]2CC[C@@H](C1)[N+]2(C)C (stereo not given in full) | inactive | 
14 | CC(=O)Oc1ccc(C2(c3ccc(OC(C)=O)cc3)C(=O)Nc3ccccc32)cc1 |  | 663 nM (active) and 407 nM (active)
15 | CCCCCCCCCCCC[n+]1ccc2ccccc2c1 |  | 28.5 µM (active)
16 | CO[C@H]1/C=C/O[C@@]2(C)Oc3c(C)c(O)c4c(O)c(cc(O)c4c3C2=O)NC(=O)/C(C)=C\C=C\[C@H](C)[C@H](O)[C@@H](C)[C@@H](O)[C@@H](C)[C@H](OC(C)=O)[C@@H]1C | inactive | 
17 | Cc1c(C(=O)NN2CCCCC2)nn(-c2ccc(Cl)cc2Cl)c1-c1ccc(Cl)cc1 |  | 37.8 µM (active)
18 | CCOC(=O)/C=C(C)/C=C/C=C(C)/C=C/c1c(C)cc(OC)c(C)c1C | inactive | 
19 | CCOc1cc([N+](=O)[O-])c(OCC)cc1N1CCOCC1 | inactive | 
20 | CCCCCCCCOc1ccccc1C(=O)Nc1ccc(C(=O)OCC[N+](C)(CC)CC)cc1 | inactive | 
21 | CCCCCCCCNC(C)C(O)c1ccc(SC(C)C)cc1 (stereo not given) |  | 23.9 µM (active)
22 | Cc1ccc2c(Cl)cc(Cl)c(O)c2n1 |  | 25.9 µM (active)
23 | CC1=C[C@H](O)CC(C)(C)[C@H]1/C=C/C(C)=C/C=C/C(C)=C/C=C/C=C(C)/C=C/C=C(C)/C=C/C1=C(C)C[C@@H](O)CC1(C)C |  | 38.4 µM (active)
24 | Cc1ccccn1 | inactive | 
25 | Cc1cc(CC(C)CC(C)(C)C)n(O)c(=O)c1 (stereo not given) (tested in a mixture with another compound) |  | 36.1 µM (active)
26 | COc1cc(NC(C)CCCN)c2ncccc2c1 (stereo not given) | inactive | 

system: not listed separately; test: TOX21_p53_BLA_p5_viability: Viability Assessment in the Tox21 HCT-116 p53 Agonism Beta-lactamase Assay, Phase 5 (AID 2283600)
Procedure, shortened: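 4000 cells/well; 5 h pre-incubation; DMSO compounds pin-transferred, 217-fold dilution; 16 h, 37C/5% CO2; CCF4-AM 2 h RT; CellTiter-Glo 30 min RT; luminescence.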

Row | Structure (SMILES) | outcome | AC50
27 | COc1ccc(S(=O)(=O)Nc2nnc(CC(C)C)s2)cc1 | inactive | 
28 | CO[C@H]1/C=C/O[C@@]2(C)Oc3c(C)c(O)c4c(O)c(c(/C=N/N5CCN(C6CCCC6)CC5)c(O)c4c3C2=O)NC(=O)/C(C)=C\C=C\[C@H](C)[C@H](O)[C@@H](C)[C@@H](O)[C@@H](C)[C@H](OC(C)=O)[C@@H]1C |  | 42.8 µM (active)
29 | CCCN1C[C@H](CSC)C[C@@H]2c3cccc4[nH]cc(c34)C[C@H]21 | inactive | 
30 | Cc1c(-c2ccccc2)oc2c(C(=O)OCCN3CCCCC3)cccc2c1=O | inactive | 
31 | O=S(=O)(O)c1ccc(O)cc1 | inactive | 
32 | CCCCCCCCC1CO1 (stereo not given) | inactive | 
33 | Cc1ccc(O)c(O)c1 |  | 42 µM (active)
34 | O=C(O)c1ccc(Cl)c(Cl)c1 | inactive | 
35 | COc1cccc2c1[C@@H]1CN(CCCCn3c(=O)[nH]c4c(sc5ncc(-c6ccccc6)nc54)c3=O)C[C@@H]1CO2 | inactive | 
36 | CCC(C)[C@H]1O[C@]2(C=C[C@@H]1C)C[C@@H]1C[C@@H](C/C=C(\C)[C@@H](O[C@H]3C[C@H](OC)[C@@H](O[C@H]4C[C@H](OC)[C@H](NC(C)=O)[C@H](C)O4)[C@H](C)O3)[C@@H](C)/C=C/C=C3\CO[C@@H]4[C@H](O)C(C)=C[C@@H](C(=O)O1)[C@]34O)O2 (stereo not given in full) |  | 15.8 µM (active)
37 | COCC(=O)O[C@]1(CCN(C)CCCc2nc3ccccc3[nH]2)CCc2cc(F)ccc2[C@@H]1C(C)C |  | 15.8 µM (active)
38 | CSc1ccc2c(c1)C(N1CCN(C)CC1)Cc1ccccc1S2 (stereo not given) |  | 38.3 µM (active)
39 | CC(C)NCC1CCc2cc(CO)c([N+](=O)[O-])cc2N1 (stereo not given) | inactive | 
40 | O=C1c2cccc(O)c2C(=O)c2c(O)cccc21 | inactive | 
41 | CO[C@@]12[C@H](COC(N)=O)C3=C(C(=O)C(C)=C(N)C3=O)N1C[C@@H]1N[C@@H]12 |  | 34.4 µM (active)
42 | C=C(Nc1ccc(OCC)cc1)Nc1ccc(OCC)cc1 | inactive | 
43 | COc1cc2[nH]c(=O)[nH]c(=O)c2cc1OC | inactive | 
44 | C[N+]1(CC2COC(c3ccccc3)(C3CCCCC3)O2)CCCCC1 (stereo not given) | inactive | 
45 | C#C[C@]1(OC(C)=O)CC[C@H]2[C@@H]3CCC4=C/C(=N/O)CC[C@@H]4[C@H]3CC[C@@]21CC |  | 37.1 µM (active)
46 | CO[Si](CCCNc1ccccc1)(OC)OC | inactive | 

Row | Structure (SMILES) | outcome | AC50
47 | COc1cc(N)c(Cl)cc1C(=O)NC1CCN(CCCOc2ccc(F)cc2)CC1OC (stereo not given) | inactive | 
48 | C(=C\c1ccccc1)/CN1CCN(C(c2ccccc2)c2ccccc2)CC1 | inactive | 
49 | CCOc1ccc2nc3cc(N)ccc3c(N)c2c1 | inactive | 
50 | CCCCC(=O)OCC(=O)[C@]1(O)Cc2c(O)c3c(c(O)c2[C@@H](O[C@H]2C[C@H](NC(=O)C(F)(F)F)[C@H](O)[C@H](C)O2)C1)C(=O)c1c(OC)cccc1C3=O | inactive | 
51 | C=CCNC1=C2C[C@@H](C)C[C@H](OC)[C@H](O)[C@@H](C)/C=C(\C)[C@H](OC(N)=O)[C@@H](OC)/C=C\C=C(/C)C(=O)NC(=CC1=O)C2=O | inactive | 
52 | CCCC(CCC)C(=O)OC1C[C@H]2CC[C@@H](C1)[N+]2(C)C (stereo not given in full) | inactive | 
53 | CC(=O)Oc1ccc(C2(c3ccc(OC(C)=O)cc3)C(=O)Nc3ccccc32)cc1 | inactive | 
54 | CCCCCCCCCCCC[n+]1ccc2ccccc2c1 |  | 33.4 µM (active)
55 | CO[C@H]1/C=C/O[C@@]2(C)Oc3c(C)c(O)c4c(O)c(cc(O)c4c3C2=O)NC(=O)/C(C)=C\C=C\[C@H](C)[C@H](O)[C@@H](C)[C@@H](O)[C@@H](C)[C@H](OC(C)=O)[C@@H]1C | inactive | 
56 | Cc1c(C(=O)NN2CCCCC2)nn(-c2ccc(Cl)cc2Cl)c1-c1ccc(Cl)cc1 |  | 23 µM (active)
57 | CCOC(=O)/C=C(C)/C=C/C=C(C)/C=C/c1c(C)cc(OC)c(C)c1C | inactive | 
58 | CCOc1cc([N+](=O)[O-])c(OCC)cc1N1CCOCC1 | inactive | 
59 | CCCCCCCCOc1ccccc1C(=O)Nc1ccc(C(=O)OCC[N+](C)(CC)CC)cc1 |  | 32.8 µM (active)
60 | CCCCCCCCNC(C)C(O)c1ccc(SC(C)C)cc1 (stereo not given) |  | 19 µM (active)
61 | Cc1ccc2c(Cl)cc(Cl)c(O)c2n1 | inactive | 
62 | CC1=C[C@H](O)CC(C)(C)[C@H]1/C=C/C(C)=C/C=C/C(C)=C/C=C/C=C(C)/C=C/C=C(C)/C=C/C1=C(C)C[C@@H](O)CC1(C)C |  | 43 µM (active)
63 | Cc1ccccn1 | inactive | 
64 | Cc1cc(CC(C)CC(C)(C)C)n(O)c(=O)c1 (stereo not given) (tested in a mixture with another compound) |  | 41.8 µM (active)
65 | COc1cc(NC(C)CCCN)c2ncccc2c1 (stereo not given) | inactive | 

— PubChem BioAssay (EPA / NIEHS)
